Results as given in PubChem BioAssay (NCATS).
Where “and” joins values, the source holds several entries; their conditions need not be identical. Equal values may be shown once. Inconclusive results are not listed. Some structures have more than one record in an assay (separate samples or runs), and their calls can disagree. Calls of active or inactive are those of the source. Calls come from the whole dose curve; as a rule, active = well fitted curve in the direction sought with a large enough effect; inconclusive = small, poorly fitted or top-dose-only effect, or another doubt; inactive = no such curve, though single readings can be large; an effect the other way counts as inactive or inconclusive.

Key:
[1] = Quantitative highthroughput screen to assess conditional lethalithy of NOMO1 cells grown in RPMI1640 with untreated serum (RPMI+s) (AID 1963876); note: nearly all actives have a fitted effect of over 35% in size; note: potency is the fitted concentration of half-maximal effect;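 for viability: 100% = DMSO wells and 0% = empty wells without cells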
Summary of the method: (§1)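 Each medium arm—HPLM with 10% dialyzed FBS, or RPMI1640 with 5 mM glucose and 10% untreated or dialyzed FBS—was screened against an 11-point, 3-fold compound titration for 48 h at 37 °C, with CellTiter-Glo luminescence as endpoint.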

[2] = Quantitative highthroughput screen to assess conditional lethalithy of NOMO1 cells grown in RPMI1640 with dialyzed fetal bovine serum (RPMI+ds) (AID 1963877); note: nearly all actives have a fitted effect of over 30% in size; note: potency is the fitted concentration of half-maximal effect;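 for viability: series mostly up to about 46 µM; 100% = DMSO control wells and 0% = empty wells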
Summary of the method: as §1

[3] = Quantitative highthroughput screen to assess conditional lethalithy of NOMO1 cells grown in Human Plasma-Like Medium with dialyzed fetal bovine serum (HPLM+ds) (AID 1963878); note: nearly all actives have a fitted effect of over 35% in size; note: potency is the fitted concentration of half-maximal effect;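 for viability: 100% = DMSO wells and 0% = empty wells on each plate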
Summary of the method: as §1

[4] = Quantitative highthroughput screen to assess conditional lethalithy of P12 Ichikawa cells grown in Human Plasma-Like Medium with dialyzed fetal bovine serum (HPLM+ds) (AID 1963879); conditions: Potency: viability; note: nearly all actives have a fitted effect of over 35% in size; note: potency is the fitted concentration of half-maximal effect; for viability: series mostly up to about 46 µM
Summary of the method: as §1

[5] = Quantitative highthroughput screen to assess conditional lethalithy of P12 Ichikawa cells grown in RPMI1640 with untreated serum (RPMI+s) (AID 1963881); conditions: Potency: viability; note: nearly all actives have a fitted effect of over 35% in size; note: potency is the fitted concentration of half-maximal effect;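 for viability: series mostly up to about 46 µM; 100% = DMSO wells and 0% = empty wells without cells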
Summary of the method: as §1

[6] = Quantitative highthroughput screen to assess conditional lethalithy of SEM cells grown in Human Plasma-Like Medium with dialyzed fetal bovine serum (HPLM+ds) (AID 1963882); note: nearly all actives have a fitted effect of over 35% in size; note: potency is the fitted concentration of half-maximal effect; for viability: series mostly up to about 46 µM
Summary of the method: as §1

[7] = Quantitative highthroughput screen to assess conditional lethalithy of SEM cells grown in RPMI1640 with unreated serum (RPMI+s) (AID 1963883)
Summary of the method: as §1

[8] = Quantitative highthroughput screen to assess conditional lethalithy of SEM cells grown in RPMI1640 with dialyzed fetal bovine serum (RPMI+ds) (AID 1963884); note: nearly all actives have a fitted effect of over 35% in size; note: potency is the fitted concentration of half-maximal effect;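 for viability: series mostly up to about 46 µM; 100% = DMSO control wells and 0% = empty wells without cells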
Summary of the method: as §1

[9] = Cellular viability qHTS for adrenocortical cancer (ACC) cell line SW-13 (AID 1963989); conditions: SW-13 ACC cells viability, CellTiter-Glo, 48 h; activity (max response): stronger effect = lower value; note: nearly all actives have a fitted effect of over 65% in size; note: potency is the fitted concentration of half-maximal effect;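 for activity (max response): cells grown in serum-free medium with ITS supplement; % is set by controls: 0 for no effect and ±100 for the full control effect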
Summary of the method: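 Viability was read as CellTiter-Glo luminescence after 48 h compound treatment (up to 46 uM final) of SW-13 cells grown serum-free; titration curves were fit with a four-parameter logistic model to give IC50 and efficacy.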

[10] = Cellular viability qHTS for adrenocortical cancer (ACC) cell line NCI-H295R (AID 1963990); note: nearly all actives have a fitted effect of over 60% in size; note: potency is the fitted concentration of half-maximal effect
Summary of the method: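 CellTiter-Glo ATP luminescence, read 48 h after compound addition, measured viability of NCI-H295R adrenocortical cells grown serum-free with ITS. Final concentrations spanned up to 46 uM. Data normalized to DMSO and doxorubicin, fitted for IC50 and maximal response.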

[11] = Quantitative highthroughput screen to assess conditional lethalithy of P12 Ichikawa cells grown in RPMI1640 with dialyzed fetal bovine serum (RPMI+ds) (AID 1963880); conditions: Potency: P12-Ichikawa viability
Summary of the method: as §1

Cc1cccc(N(C)C(=S)Oc2ccc3ccccc3c2)c1
inactive: Potency [1] | Potency [2] | Potency [3] | Potency [4] | Potency [5] | Potency [6] | Potency [7] | Potency [8] | activity (max response) [9] 2.38% | Potency [10]

COc1ccc(C=Cc2cc(OC)c(OC)c(OC)c2)cc1O
inactive: Potency [1] | Potency [2] | Potency [3] | Potency [4] | Potency [5] | Potency [7] | Potency [8]

CCOC(=O)c1c(C)n(C)c2ccc(O)cc12
inactive: Potency [1] | Potency [2] | Potency [3] | Potency [4] | Potency [5] | Potency [6] | Potency [7] | Potency [8] | Potency [10]

Cc1cc(SCc2sc(-c3ccc(C(F)(F)F)cc3)nc2C)ccc1OCC(=O)O
inactive: Potency [1] | Potency [2] | Potency [3] | Potency [4] | Potency [11] | Potency [5] | Potency [10]

Clc1cccc(-n2nnnc2NCc2ccccc2Oc2ccccn2)c1Cl
inactive: Potency [1] | Potency [2] | Potency [3] | Potency [4] | Potency [11] | Potency [6] | Potency [7] | Potency [8] | Potency [10]

O=[N+]([O-])c1ccc(Nc2ccccc2-c2ccccc2)c2nonc12
active: Potency [9] 8.91 µM | Potency [10] 11.2 µM
inactive: Potency [1] | Potency [2] | Potency [3] | Potency [4] | Potency [11] | Potency [5]

CCC(=C(CC)c1ccc(O)cc1)c1ccc(O)cc1
inactive: Potency [1] | Potency [2] | Potency [3] | Potency [4] | Potency [5] | Potency [6] | Potency [7]

CC#CCn1c(N2CCC[C@@H](N)C2)nc2c1c(=O)n(Cc1nc(C)c3ccccc3n1)c(=O)n2C
inactive: Potency [1] | Potency [2] | Potency [3] | Potency [4] | Potency [5] | Potency [6] | Potency [7] | Potency [8] | activity (max response) [9] 0.332%

Clc1ccc(CCC(Cn2ccnc2)Sc2c(Cl)cccc2Cl)cc1 (configuration not stated)
inactive: Potency [1] | Potency [2] | Potency [3] | Potency [4] | Potency [11] | Potency [6]

CC1(C)SCCN(S(=O)(=O)c2ccc(OCC#CCO)cc2)[C@@H]1C(=O)NO
inactive: Potency [1] | Potency [2] | Potency [3] | Potency [4] | Potency [5] | Potency [7] | Potency [8]

NC(=O)c1cccc(N)c1
inactive: Potency [1] | Potency [2] | Potency [3] | Potency [4] | Potency [11] | activity (max response) [9] -2.32% | Potency [10]

Cc1oncc1C(=O)Nc1ccc(C(F)(F)F)cc1
inactive: Potency [1] | Potency [2] | Potency [3] | Potency [4] | Potency [5] | Potency [6] | activity (max response) [9] -12.3% and -17.5% | Potency [10]

O=C1NC(=O)C(=Cc2cccc(C(F)(F)F)c2)S1
inactive: Potency [1] | Potency [2] | Potency [3] | Potency [4] | Potency [11] | Potency [6]

COc1ccccc1N1CCN(CCN(C(=O)C2CCCCC2)c2ccccn2)CC1
inactive: Potency [1] | Potency [2] | Potency [3] | Potency [4] | Potency [5] | Potency [6] | Potency [8] | Potency [10]

Cc1[nH]c2ccccc2c1CCNCc1ccc(C=CC(=O)NO)cc1
active: Potency [1] 0.743 µM | Potency [2] 743 nM | Potency [3] 0.526 µM | Potency [4] 0.59 µM | Potency [5] 0.469 µM | Potency [6] 0.209 µM | Potency [8] 0.264 µM

NC1CCC(Nc2nc(Nc3ccc(C(=O)N4CCCCC4)cc3)c3ncn(-c4cccc(F)c4)c3n2)CC1 (configuration not stated)
inactive: Potency [1] | Potency [2] | Potency [3] | Potency [4] | Potency [5] | Potency [6] | Potency [7]

O=c1ccn([C@@H]2O[C@H](CO)[C@H](O)[C@H]2O)c(=O)[nH]1
inactive: Potency [1] | Potency [2] | Potency [3] | Potency [4] | Potency [5] | Potency [6] | Potency [7] | Potency [8]

CC(C=CC1=C(C)CCCC1(C)C)=CC=CC(C)=CC(=O)O
inactive: Potency [1] | Potency [3] | Potency [4] | Potency [11] | Potency [6] | Potency [7] | Potency [8]
833 nM (active) and inactive: Potency [2]

CCCNS(=O)(=O)Nc1ncnc(OCCOc2ncc(Br)cn2)c1-c1ccc(Br)cc1
inactive: Potency [1] | Potency [2] | Potency [3] | Potency [4] | Potency [11] | Potency [6] | Potency [10]

CCCCN1CCC(CNC(=O)c2c3n(c4ccccc24)CCCO3)CC1
active: Potency [4] 18.7 µM | Potency [5] 16.6 µM
inactive: Potency [1] | Potency [2] | Potency [3] | Potency [7] | Potency [8]

O=c1c(O)c(-c2ccc(O)cc2)oc2cc(O)cc(O)c12
inactive: Potency [1] | Potency [2] | Potency [3] | Potency [4] | Potency [11] | Potency [6] | activity (max response) [9] -9.76% | Potency [10]

CC(=O)N1CCN(c2ccc(OCc3nn(C)c(C)c3-c3cccc4c(CCCOc5cccc6ccccc56)c(C(=O)O)n(Cc5cccnc5)c34)cc2)CC1
active: Potency [1] 1.66 µM | Potency [2] 2640 nM | Potency [3] 2.35 µM | Potency [4] 10.5 µM | Potency [5] 10.5 µM
inactive: Potency [6] | Potency [8]
